CHRM1 PAM – positive allosteric modulators of human M1 muscarinic receptor. P11229. CHO-K1 hM1, Fluo-8 calcium fluorescence, ACh EC20; 0% = ACh EC20, 100% = maximal ACh. activation, % at 3 µM. 0.088% of 360,000 active. AID 588819; in the data active means activation above about 19%, passing the limit was not always enough
Target sequence (P11229 whole entry, looked up): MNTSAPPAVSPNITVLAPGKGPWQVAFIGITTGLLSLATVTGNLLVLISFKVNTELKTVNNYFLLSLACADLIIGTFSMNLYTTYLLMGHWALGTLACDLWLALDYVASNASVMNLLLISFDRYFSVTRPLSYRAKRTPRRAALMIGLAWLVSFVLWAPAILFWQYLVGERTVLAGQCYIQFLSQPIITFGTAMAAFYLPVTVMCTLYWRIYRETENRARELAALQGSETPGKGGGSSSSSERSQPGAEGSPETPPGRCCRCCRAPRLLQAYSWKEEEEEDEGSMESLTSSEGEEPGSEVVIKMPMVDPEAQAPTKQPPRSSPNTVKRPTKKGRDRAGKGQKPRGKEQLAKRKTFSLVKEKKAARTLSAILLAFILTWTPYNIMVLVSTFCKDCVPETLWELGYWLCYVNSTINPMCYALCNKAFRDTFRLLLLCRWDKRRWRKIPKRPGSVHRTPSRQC
CHO-K1 Ca antag – nonselective inhibitor or artifact in parental CHO-K1 cells; ATP-induced calcium, Fluo-8 fluorescence; 0.6% of 360,000 active; inhibition, % at 3 µM;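 active means inhibition above a per-plate cutoff, the plate's mean sample inhibition plus 3 SD, cut at about 24% in these data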
M1 PAM parental – M1 PAM counterscreen hit in parental CHO-K1 cells | 0.02% of 360,000 active | activation, % at 3 µM | ATP EC20, Fluo-8 calcium fluorescence; 0% at ATP EC20, 100% at ATP max;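 active means activation above the run cutoff, the mean activation of all test compounds plus 3 SD, cut at about 40% in these data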;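 further: peak over basal fluorescence ratio in a 140 s read after ATP addition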
M1 ag – activates human CHRM1 receptor; 0.33% of 360,000 active; activation, % at 3 µM; CHO-K1 hM1, Fluo-8 calcium fluorescence, agonist mode; 0% DMSO, 100% acetylcholine EC100;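 active means activation above the run's mean compound activation plus 3 SD, cut at about 16% in these data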;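 further: peak over basal fluorescence ratio within a 140 s kinetic read after compound addition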
CHRM1 antagonist – human CHRM1 antagonism; inhibition, % at 3 µM; P11229; 1.3% of 360,000 active; CHO-K1 hM1, Fluo-8 calcium fluorescence, ACh EC80 antagonist; AID 588852;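 active means percent inhibition above its own plate's cutoff, namely the mean of that plate's compound wells plus 3 SD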;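 further: peak over basal fluorescence ratio during 140 s after agonist addition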
CHO-K1 Ca ag – nonselective activator or artifact in parental CHO-K1 cells. 0.48% of 360,000 active. Fluo-8 calcium fluorescence; scaled to maximal ATP response, vehicle zero. activation, % at 3 µM; in the data active means activation above about 15%;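 further: untransfected CHO-K1 host cells lacking M1 receptor as counterscreen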
A number is an active result; n = inactive. Rows were chosen to be rich in hits. Some 2.3% of all compounds tested hit in one or more screens of this group.

SMILES	CHRM1 PAM	CHO-K1 Ca antag	M1 PAM parental	M1 ag	CHRM1 antagonist	CHO-K1 Ca ag
N=c1c2c(n(Cc3ccc(Br)cc3)c3c1CCC3)CCCC2	n	n	n	n	26	n
COc1cccc(C(=O)NCC(=O)OCC(=O)NC2CCCCC2)c1	n	n	n	n	n	n
Clc1ccc(C(c2cccs2)N2CCNCC2)cc1 (centres undefined)	n	n	n	n	45	n
CCCCNC(=O)N1CCN(c2ccnc3cc(Cl)ccc23)CC1	n	n	n	n	n	16.2
COc1ccc(CCN(C)C(=O)c2cc(=O)c3ccccc3o2)cc1OC	n	n	n	n	n	n
O=C(Nc1ccccc1F)c1ccc2sc([C@H]3C[C@H](O)[C@@H](CO)O3)nc2c1	n	n	n	n	n	n
C[C@@H]1CN([C@@H](C)CO)C(=O)CCCn2nncc2CO[C@@H]1CN(C)C(=O)NC1CCCCC1	n	n	n	n	n	n
O=C(COC(=O)c1cccc(NS(=O)(=O)c2ccc(F)c(F)c2)c1)NC(=O)NC1CCCC1	n	n	n	n	n	n
Cc1ccc2c(c1)CCCN2CC(=O)Nc1cc(S(=O)(=O)N2CCCC2)ccc1Cl	n	n	n	n	n	n
N#CCSc1ccccc1NC(=O)CN1C(=O)C(=O)N(Cc2ccccc2)C1=O	n	n	n	n	n	n
CSc1nc2sc3c(c2c(=O)n1C1CCCCC1)CCN(C)C3	n	n	n	n	29	n
CC(=O)C1=C(C)N(Cc2ccccc2)C(=O)N[C@H]1c1ccco1	n	n	n	n	n	n
Cc1cc([N+](=O)[O-])nn1CCCC(=O)Nc1c(C)n(C)n(-c2ccccc2)c1=O	n	n	n	n	31	n
CCOc1nc(Nc2ccc(Cl)cc2)nc(OCC)n1	n	n	n	n	n	n
COc1ccc(C(=O)N2CCN(S(=O)(=O)c3ccc(Cl)cc3)CC2)cc1OC	n	n	n	n	n	n
CC(=O)Nc1cc(-c2ccccc2CN(C)C)cn2c(-c3ccc(C(C)=O)cc3)cnc12	n	n	n	n	n	n
Cn1cccc1C1Nc2ccccc2NC2=C1C(=O)CC(C)(C)C2 (centres undefined)	n	n	n	n	42	n
O=C(COc1ccc(Cl)cc1Cl)Nc1ccc(CN2CCCCC2)cc1	n	n	n	n	21	n
C[C@@H]1CN([C@@H](C)CO)C(=O)CCCn2cc(nn2)CO[C@H]1CN(C)S(=O)(=O)c1cccs1	n	n	n	n	n	n
O=C1Nc2cc(C(=O)NCCCN3CCCC3)ccc2S/C1=C/c1ccccc1F	n	n	n	n	n	n
O=C(N/N=C/C=C/c1ccccc1[N+](=O)[O-])c1ccncc1	n	n	n	n	n	n
CCNC(=O)C1(C)CCN(C(=O)c2c(F)cccc2F)C1 (centres undefined)	n	n	n	n	n	n
CC(NC(=O)c1ccncc1)C(c1cccs1)N1CCOCC1 (centres undefined)	n	n	n	n	n	n
COc1ccc(S(N)(=O)=O)cc1C(=O)OCC(=O)N1CCCC(C)C1 (centres undefined)	n	n	n	n	n	n
O=C(Cn1c2ccccc2c(=O)c2cc([N+](=O)[O-])ccc21)Nc1ccccc1Cl	n	n	n	n	n	15.5
SMILES	CHRM1 PAM	CHO-K1 Ca antag	M1 PAM parental	M1 ag	CHRM1 antagonist	CHO-K1 Ca ag
CC(NC(=O)COC(=O)c1cc(=O)c2ccccc2o1)c1ccccc1 (centres undefined)	n	n	n	n	n	n
COc1ccc(-c2cc3c(c4c2ccn4C)C2CCC3C2)cc1F (centres undefined)	n	24	n	n	n	n
CCCCS(=O)(=O)N1CCCC(C(=O)Oc2ccc(Cl)cc2)C1 (centres undefined)	n	n	n	n	n	n
CCN(C1CCCCC1)S(=O)(=O)c1ccc(S(=O)(=O)NCc2ccncc2)cc1	n	n	n	n	35.3	18.1
COc1c(C)cc(C(=O)C2CCCN(Cc3ccc(Oc4ncccn4)cc3)C2)cc1C (centres undefined)	n	n	n	n	35	n
C(#CCN1CCCC1)CC(c1ccccc1)c1ccccc1	n	n	n	n	99.8	n
CCN(CC)CCn1c2c(c(SCC(=O)Nc3ccc(C)c(F)c3)nc1=O)CCCC2	n	n	n	n	50.2	n
COCCn1nnnc1C(c1cccc(OC)c1OC)N1CCN(C2CCCCC2)CC1 (centres undefined)	24	n	n	n	n	n
CCOc1ccccc1OCCN1CCC(Cc2ccccc2)CC1	n	n	n	n	n	n
CC1(C(=O)NS(=O)(=O)c2ccc(Cl)s2)CCN1C(=O)Cc1ccc(-c2ccccc2)cc1 (centres undefined)	n	n	n	n	n	n
CCn1ncc(CN2CCCC(C(=O)c3cccc(OC(C)C)c3)C2)c1C (centres undefined)	n	n	n	n	98.1	n
Cc1ccc(NC(=O)CSc2ccc(S(=O)(=O)N3CCCC3)cn2)cc1F	n	n	n	n	n	16.1
N#CCC(=N)N1CCN(c2ccc(F)cc2)CC1	n	n	n	n	n	n
O=C(Nc1cccc(F)c1)Nc1cccc(Cl)c1	n	30	n	n	43	16
Cc1ccc(C(C)C)c(OCC(O)CN(C)Cc2ccccc2)c1 (centres undefined)	n	n	n	n	n	n
CC(C)(C)C(=O)/C=c1\s/c(=C\c2ccc(-c3ccc([N+](=O)[O-])cc3)o2)c(=O)n1CC(=O)NC(N)=O	n	26	n	23	39	16
O=S1(=O)CC(N2CCN(CC3CC3)CC2)CN1C1CCCC1 (centres undefined)	n	26	n	n	n	n
c1ccc(CN2CCN(CCOCCOc3ccc4c(c3)CCC4)CC2)cc1	n	n	n	n	29	n
CN(C)c1ccc(CN2CCCCCC2)cc1	n	n	n	n	45	n
CC(C)c1ccc(N2C(=O)CSC23C(=O)N2CCCc4cccc3c42)cc1 (centres undefined)	n	n	n	n	98.4	n
Nc1c(S(=O)(=O)c2ccccc2)c2nc3ccccc3nc2n1/N=C/c1ccco1	n	26.4	n	n	n	n
CCCCOc1ccc(C(O)C(CN2CCCCC2)c2ccccc2)cc1 (centres undefined)	n	n	n	n	34.7	n
CCC1(c2ccc(F)cc2)NC(=O)N(CC(=O)Nc2cccc(S(=O)(=O)N3CCOCC3)c2)C1=O (centres undefined)	n	n	n	n	n	n
Cc1cc(C)c(S(=O)(=O)N2CCC(C(=O)NCc3ccco3)CC2)c(C)c1	n	n	n	n	n	n
CSCCC(NC(=O)c1ccccc1Br)C(=O)NCC1CCCCC1 (centres undefined)	n	n	n	n	n	n
CN(C)c1ccc(-c2csc(C(C)(O)c3ccc(F)c(F)c3)n2)cc1 (centres undefined)	n	n	n	n	25	n
CSc1cccc(NC(=O)Nc2nc3c(C)cccc3s2)c1	n	n	n	n	n	n
COCC(=O)N1CCC(Oc2ccc(C(=O)N3C[C@@H]4CCC[C@H]3C4)cc2)CC1	n	24	n	n	n	n

High-throughput results as filed in PubChem BioAssay.
